Drawing on article PMC7862700, “An all-to-all approach to the identification of sequence-specific readers for epigenetic DNA modifications on cytosine”, this text covers binding signal for one sequence.

What all share (experiment): DAPPL (digital affinity profiling via proximity ligation, sequencing); 10 mM Tris-HCl pH 7.5, 50 mM NaCl, 1 mM DTT, 4% glycerol, room temperature, 30 min; GST-TFs on glutathione beads, 16-mer random dsDNA library, 0.1% formaldehyde crosslink after washing; high values mean tight binding
Common to all, as to details: protein: recombinant; tags: N-terminal GST; dsDNA, one strand shown

The target of one assay is T1, ELK1 (Homo sapiens, UniProt P19419 1-428).
T1 sequence: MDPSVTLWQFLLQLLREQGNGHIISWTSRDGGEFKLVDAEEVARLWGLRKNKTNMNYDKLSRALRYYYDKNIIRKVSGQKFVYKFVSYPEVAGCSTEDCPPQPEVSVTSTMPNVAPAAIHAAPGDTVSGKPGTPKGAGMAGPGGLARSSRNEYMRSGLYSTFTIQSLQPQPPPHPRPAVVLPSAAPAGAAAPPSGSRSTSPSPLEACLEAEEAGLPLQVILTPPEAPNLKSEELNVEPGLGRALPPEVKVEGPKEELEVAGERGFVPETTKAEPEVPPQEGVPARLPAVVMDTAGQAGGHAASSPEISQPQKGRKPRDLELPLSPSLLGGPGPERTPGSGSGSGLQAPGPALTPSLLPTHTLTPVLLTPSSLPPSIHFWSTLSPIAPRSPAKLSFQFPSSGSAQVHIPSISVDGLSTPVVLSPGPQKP
The procedure, abridged:
(§1)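 GST fusions of human transcription factors were expressed in yeast and captured with glutathione beads. Once given DNA barcodes and pooled alongside a tag-only sample, they were incubated for 30 min at room temperature with 200 nmole of a random double-stranded 16-mer DNA library in Tris/NaCl/DTT/glycerol buffer, then washed, crosslinked (0.1% formaldehyde), proximity-ligated, PCR-amplified and sequenced on an Illumina NextSeq500. The binding signal of each hexamer is its read frequency for a factor divided by its frequency for the tag-only sample.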

The next assay has as its target T2, GABPA (Homo sapiens, UniProt Q06546 1-454).
T2 sequence: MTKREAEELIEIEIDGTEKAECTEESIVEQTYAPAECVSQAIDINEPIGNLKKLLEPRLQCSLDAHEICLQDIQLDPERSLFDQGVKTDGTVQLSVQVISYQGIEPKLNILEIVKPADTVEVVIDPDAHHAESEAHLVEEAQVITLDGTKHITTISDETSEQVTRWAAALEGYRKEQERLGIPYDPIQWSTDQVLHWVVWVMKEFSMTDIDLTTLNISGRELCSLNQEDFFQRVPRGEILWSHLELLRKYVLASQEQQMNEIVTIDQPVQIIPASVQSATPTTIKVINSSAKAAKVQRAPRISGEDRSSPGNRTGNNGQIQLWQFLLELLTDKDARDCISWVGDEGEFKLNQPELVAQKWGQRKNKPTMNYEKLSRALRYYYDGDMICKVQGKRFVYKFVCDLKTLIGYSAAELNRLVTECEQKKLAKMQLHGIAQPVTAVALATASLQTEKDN
Summed up: as §1

In a further assay the target is T3, ERG (Homo sapiens, UniProt P11308 1-479).
T3 sequence: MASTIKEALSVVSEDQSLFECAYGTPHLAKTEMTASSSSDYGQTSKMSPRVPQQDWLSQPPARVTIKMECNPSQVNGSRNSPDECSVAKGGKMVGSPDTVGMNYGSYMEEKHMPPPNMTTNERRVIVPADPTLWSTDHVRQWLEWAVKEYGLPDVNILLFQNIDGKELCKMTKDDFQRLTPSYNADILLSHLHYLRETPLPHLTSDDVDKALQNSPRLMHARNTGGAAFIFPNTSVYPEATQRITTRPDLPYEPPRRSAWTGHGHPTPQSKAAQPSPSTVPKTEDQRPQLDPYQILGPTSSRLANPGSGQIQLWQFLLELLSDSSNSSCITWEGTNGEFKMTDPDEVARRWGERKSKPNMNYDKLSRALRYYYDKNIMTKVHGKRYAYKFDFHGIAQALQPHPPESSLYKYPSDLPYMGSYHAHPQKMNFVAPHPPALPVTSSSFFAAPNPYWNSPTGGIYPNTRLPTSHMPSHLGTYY
The procedure, abridged: as §1

For the next assay, the target named is ELF1 (Homo sapiens, UniProt P32519 1-619). The procedure, abridged: as §1
The next assay concerns the target T4, EHF (Homo sapiens, UniProt Q9NZC4 1-300).
T4 sequence: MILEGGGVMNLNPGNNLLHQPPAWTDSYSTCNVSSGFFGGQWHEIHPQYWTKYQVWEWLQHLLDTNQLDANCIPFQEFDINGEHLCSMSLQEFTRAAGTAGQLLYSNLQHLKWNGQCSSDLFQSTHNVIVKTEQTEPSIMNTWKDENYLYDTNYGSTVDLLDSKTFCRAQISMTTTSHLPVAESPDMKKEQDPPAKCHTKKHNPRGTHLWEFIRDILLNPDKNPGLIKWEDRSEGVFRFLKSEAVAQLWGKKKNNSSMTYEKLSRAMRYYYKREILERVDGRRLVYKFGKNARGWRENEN
Summed up: as §1

In a further assay the target is SPI1 (Homo sapiens, UniProt P17947 1-270). Summed up: as §1
A further assay addresses SPIB (Homo sapiens, UniProt Q01892 1-262). The procedure, abridged: as §1
A further assay has as its target T5, FEV (Homo sapiens, UniProt Q99581 1-238).
T5 sequence: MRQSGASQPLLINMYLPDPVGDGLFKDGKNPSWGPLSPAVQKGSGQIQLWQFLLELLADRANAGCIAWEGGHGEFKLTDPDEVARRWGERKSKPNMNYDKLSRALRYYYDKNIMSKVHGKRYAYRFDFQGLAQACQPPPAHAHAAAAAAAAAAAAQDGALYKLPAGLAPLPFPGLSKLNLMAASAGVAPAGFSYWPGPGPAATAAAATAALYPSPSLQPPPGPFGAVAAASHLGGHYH
The procedure, abridged: as §1

The next assay deals with ETV5 (Homo sapiens, UniProt P41161 1-510). Summed up: as §1
The next assay addresses ELF4 (Homo sapiens, UniProt Q99607 1-663). Summed up: as §1
The next assay deals with T6, ELK4 (Homo sapiens, UniProt P28324-2 1-405).
T6 sequence: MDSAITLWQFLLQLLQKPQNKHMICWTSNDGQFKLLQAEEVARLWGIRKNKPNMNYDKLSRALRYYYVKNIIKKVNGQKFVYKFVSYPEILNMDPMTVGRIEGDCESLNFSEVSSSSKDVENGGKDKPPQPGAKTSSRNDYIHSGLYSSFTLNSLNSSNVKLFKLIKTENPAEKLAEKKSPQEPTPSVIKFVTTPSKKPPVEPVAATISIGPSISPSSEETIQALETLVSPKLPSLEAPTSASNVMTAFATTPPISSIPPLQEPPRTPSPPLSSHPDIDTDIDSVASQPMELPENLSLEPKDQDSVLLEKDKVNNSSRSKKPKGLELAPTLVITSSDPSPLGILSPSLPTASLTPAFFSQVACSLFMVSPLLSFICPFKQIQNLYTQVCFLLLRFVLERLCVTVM
The procedure, abridged:
as §1

In a further assay the target is T7, ETV2 (Homo sapiens, UniProt O00321 1-342).
T7 sequence: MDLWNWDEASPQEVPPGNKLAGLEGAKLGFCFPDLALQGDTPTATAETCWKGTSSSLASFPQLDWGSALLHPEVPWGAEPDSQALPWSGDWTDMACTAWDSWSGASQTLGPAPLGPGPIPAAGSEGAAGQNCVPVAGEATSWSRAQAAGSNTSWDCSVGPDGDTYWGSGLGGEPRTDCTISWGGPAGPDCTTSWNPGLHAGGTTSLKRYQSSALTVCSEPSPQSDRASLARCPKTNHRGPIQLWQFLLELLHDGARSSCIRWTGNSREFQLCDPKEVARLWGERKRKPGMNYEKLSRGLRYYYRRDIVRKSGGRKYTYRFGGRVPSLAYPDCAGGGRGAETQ
The procedure, abridged:
as §1

Another assay deals with T8, ELF3 (Homo sapiens, UniProt P78545 1-371).
T8 sequence: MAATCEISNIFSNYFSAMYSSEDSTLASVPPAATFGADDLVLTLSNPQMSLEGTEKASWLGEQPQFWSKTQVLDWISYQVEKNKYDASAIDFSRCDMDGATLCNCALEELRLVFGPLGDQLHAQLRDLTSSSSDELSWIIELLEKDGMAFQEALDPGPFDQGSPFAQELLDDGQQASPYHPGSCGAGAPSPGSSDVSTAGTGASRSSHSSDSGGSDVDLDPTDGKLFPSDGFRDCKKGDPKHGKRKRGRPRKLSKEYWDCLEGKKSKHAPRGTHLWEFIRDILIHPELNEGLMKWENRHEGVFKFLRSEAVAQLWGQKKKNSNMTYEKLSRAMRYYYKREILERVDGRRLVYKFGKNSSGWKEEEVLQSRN
The procedure, abridged:
as §1

For another assay, the target named is ETV1 (Homo sapiens, UniProt P50549 1-477). Summed up:
as §1

The target of the next assay is T9, ERF (Homo sapiens, UniProt P50548 1-548).
T9 sequence: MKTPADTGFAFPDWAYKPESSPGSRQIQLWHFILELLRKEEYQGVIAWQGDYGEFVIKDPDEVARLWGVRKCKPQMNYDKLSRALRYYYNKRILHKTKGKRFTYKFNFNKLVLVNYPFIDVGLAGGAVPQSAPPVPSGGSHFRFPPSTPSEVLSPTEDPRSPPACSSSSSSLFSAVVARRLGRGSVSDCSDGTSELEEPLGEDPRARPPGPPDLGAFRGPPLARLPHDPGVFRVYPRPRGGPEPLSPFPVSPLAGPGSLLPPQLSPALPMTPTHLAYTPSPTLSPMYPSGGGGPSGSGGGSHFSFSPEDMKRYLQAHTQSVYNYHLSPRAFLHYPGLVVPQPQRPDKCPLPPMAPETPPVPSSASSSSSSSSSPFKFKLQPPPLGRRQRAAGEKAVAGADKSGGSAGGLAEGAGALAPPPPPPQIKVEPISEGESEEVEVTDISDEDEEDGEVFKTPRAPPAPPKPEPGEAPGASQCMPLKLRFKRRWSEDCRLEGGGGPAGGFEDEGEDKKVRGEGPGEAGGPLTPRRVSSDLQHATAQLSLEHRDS
Summed up: as §1

The target of the next assay is T10, ETV3L (Homo sapiens, UniProt Q6ZN32 1-361).
T10 sequence: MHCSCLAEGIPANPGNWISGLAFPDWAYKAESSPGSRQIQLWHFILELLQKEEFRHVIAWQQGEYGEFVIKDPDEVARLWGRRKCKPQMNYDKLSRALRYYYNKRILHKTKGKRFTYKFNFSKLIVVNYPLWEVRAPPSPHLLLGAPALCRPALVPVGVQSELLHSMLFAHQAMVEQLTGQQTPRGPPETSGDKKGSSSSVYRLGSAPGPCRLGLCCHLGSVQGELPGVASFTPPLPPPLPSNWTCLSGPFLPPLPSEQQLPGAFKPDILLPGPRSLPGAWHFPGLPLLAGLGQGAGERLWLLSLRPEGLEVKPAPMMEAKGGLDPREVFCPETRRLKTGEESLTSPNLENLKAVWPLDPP
Summed up: as §1

The target in the next assay is T11, ETS2 (Homo sapiens, UniProt P15036 1-469).
T11 sequence: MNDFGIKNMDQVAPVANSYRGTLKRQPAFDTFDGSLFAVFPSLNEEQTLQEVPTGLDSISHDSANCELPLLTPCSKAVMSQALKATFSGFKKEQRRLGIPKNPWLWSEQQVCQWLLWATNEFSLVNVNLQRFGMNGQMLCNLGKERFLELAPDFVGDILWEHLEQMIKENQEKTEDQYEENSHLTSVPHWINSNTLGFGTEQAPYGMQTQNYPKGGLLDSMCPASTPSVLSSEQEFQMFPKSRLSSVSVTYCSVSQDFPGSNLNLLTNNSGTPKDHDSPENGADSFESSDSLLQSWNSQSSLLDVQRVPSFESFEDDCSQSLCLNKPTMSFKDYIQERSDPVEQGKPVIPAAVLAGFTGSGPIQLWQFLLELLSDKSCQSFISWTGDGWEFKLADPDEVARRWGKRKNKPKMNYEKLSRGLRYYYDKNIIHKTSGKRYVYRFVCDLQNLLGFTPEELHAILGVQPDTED
The procedure, abridged: as §1

Another assay has as its target T12, ETV7 (Homo sapiens, UniProt Q9Y603 1-341).
T12 sequence: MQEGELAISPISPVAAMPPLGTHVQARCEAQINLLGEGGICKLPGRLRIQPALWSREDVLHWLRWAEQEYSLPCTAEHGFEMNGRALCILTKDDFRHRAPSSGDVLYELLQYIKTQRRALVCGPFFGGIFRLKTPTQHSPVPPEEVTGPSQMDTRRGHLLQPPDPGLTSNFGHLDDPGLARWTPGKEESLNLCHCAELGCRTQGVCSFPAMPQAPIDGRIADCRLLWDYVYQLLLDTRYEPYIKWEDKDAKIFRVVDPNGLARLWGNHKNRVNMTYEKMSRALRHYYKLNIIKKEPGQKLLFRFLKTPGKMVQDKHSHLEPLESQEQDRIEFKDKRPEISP
Summed up:
as §1

For a further assay, the target named is T13, ETV3 (Homo sapiens, UniProt P41162-2 1-143).
T13 sequence: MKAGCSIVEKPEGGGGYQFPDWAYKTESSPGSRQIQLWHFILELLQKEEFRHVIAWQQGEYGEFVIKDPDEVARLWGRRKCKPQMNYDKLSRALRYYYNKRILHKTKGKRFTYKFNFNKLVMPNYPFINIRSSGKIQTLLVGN
The procedure, abridged:
as §1

The target of a further assay is ETV6 (Homo sapiens, UniProt P41212 1-452). The procedure, abridged: as §1
Chain of ETV6 (P41212 whole entry): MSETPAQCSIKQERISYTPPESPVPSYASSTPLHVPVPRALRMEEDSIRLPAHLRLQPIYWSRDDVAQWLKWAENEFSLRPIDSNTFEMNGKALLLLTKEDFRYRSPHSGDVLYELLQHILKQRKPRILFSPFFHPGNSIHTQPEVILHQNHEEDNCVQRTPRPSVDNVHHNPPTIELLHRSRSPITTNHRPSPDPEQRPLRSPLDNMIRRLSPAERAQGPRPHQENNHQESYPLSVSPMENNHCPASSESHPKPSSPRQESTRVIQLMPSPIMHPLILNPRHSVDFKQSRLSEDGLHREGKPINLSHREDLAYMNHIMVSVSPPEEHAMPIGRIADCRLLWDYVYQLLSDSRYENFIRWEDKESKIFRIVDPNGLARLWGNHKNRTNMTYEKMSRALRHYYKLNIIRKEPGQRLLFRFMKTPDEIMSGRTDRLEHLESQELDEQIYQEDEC

Chain of ELF1 (P32519 whole entry): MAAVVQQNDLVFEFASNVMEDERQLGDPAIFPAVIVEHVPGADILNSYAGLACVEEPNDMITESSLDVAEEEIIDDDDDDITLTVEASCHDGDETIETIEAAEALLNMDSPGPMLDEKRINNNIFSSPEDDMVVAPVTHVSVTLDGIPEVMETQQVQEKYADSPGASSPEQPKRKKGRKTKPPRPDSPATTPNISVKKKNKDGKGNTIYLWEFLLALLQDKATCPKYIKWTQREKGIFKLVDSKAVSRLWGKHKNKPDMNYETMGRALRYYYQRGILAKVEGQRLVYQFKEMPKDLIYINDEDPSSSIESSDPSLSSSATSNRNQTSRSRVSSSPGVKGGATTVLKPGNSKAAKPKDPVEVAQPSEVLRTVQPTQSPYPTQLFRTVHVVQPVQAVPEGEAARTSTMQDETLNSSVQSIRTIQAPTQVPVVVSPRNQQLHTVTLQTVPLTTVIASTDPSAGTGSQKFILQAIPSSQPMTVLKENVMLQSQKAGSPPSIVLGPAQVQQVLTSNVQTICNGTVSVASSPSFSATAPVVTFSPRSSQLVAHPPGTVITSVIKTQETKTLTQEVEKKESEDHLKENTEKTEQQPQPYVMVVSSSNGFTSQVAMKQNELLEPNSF
Chain of ETV5 (P41161 whole entry): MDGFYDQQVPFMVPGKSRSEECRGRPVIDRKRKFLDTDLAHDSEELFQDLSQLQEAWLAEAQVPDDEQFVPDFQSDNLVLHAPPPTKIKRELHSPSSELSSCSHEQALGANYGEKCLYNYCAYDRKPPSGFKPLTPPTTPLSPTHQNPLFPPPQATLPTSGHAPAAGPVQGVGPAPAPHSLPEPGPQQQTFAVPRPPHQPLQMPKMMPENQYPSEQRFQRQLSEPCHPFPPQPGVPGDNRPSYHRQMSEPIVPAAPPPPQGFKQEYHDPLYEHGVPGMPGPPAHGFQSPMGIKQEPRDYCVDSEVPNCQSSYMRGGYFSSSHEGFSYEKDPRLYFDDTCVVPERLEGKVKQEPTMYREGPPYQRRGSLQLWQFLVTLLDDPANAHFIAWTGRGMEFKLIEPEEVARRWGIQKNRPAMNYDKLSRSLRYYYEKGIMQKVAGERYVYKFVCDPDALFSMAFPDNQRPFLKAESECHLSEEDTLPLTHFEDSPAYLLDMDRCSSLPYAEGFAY
Chain of ELF4 (Q99607 whole entry): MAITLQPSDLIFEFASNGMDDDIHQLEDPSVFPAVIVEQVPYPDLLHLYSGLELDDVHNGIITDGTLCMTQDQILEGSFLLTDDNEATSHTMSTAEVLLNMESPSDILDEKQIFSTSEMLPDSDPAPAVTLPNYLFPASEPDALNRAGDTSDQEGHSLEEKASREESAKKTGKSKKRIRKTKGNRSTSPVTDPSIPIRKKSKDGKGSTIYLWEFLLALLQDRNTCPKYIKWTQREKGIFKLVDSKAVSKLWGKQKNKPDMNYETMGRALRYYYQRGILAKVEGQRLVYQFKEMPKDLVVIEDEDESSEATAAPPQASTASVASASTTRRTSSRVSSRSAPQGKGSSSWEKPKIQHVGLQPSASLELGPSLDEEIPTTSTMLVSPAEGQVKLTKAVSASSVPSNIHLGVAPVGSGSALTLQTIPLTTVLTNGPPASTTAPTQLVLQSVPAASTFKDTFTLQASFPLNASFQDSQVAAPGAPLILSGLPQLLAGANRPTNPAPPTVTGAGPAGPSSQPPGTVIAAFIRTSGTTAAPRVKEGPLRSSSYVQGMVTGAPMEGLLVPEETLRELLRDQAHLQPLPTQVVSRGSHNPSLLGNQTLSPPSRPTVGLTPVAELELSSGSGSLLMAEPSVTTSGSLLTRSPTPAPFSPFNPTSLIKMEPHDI
Chain of ETV1 (P50549 whole entry): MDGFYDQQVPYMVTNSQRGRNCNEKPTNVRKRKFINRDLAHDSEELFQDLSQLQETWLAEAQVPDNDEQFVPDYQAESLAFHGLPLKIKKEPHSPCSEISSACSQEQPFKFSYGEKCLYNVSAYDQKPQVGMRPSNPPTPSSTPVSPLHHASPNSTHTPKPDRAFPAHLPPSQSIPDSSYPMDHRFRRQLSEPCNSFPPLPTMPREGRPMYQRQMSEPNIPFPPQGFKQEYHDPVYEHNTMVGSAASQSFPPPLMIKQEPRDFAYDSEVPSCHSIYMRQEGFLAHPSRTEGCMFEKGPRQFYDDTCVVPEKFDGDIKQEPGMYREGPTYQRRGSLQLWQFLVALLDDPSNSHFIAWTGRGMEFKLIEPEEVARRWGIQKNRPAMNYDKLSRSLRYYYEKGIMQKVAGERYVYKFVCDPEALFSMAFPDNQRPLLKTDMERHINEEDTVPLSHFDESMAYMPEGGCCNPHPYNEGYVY
Chain of SPIB (Q01892 whole entry): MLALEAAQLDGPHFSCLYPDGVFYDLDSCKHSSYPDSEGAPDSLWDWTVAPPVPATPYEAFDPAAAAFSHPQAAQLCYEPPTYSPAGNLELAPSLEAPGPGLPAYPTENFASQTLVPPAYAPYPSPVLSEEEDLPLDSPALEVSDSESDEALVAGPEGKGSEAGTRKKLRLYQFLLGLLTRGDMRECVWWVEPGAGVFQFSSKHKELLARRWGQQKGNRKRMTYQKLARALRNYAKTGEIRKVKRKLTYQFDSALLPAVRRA

As for ACGACC, the binding signal is 1.21 fold enrichment (6-mer frequency, TF over GST control) in the assay with ELK1; 1.11 fold enrichment (6-mer frequency, TF over GST control) with GABPA; 1.1 fold enrichment (6-mer frequency, TF over GST control) with ERG; 1.21 fold enrichment (6-mer frequency, TF over GST control) with ELF1; 1.1 fold enrichment (6-mer frequency, TF over GST control) with EHF; 1.03 fold enrichment (6-mer frequency, TF over GST control) in the assay with SPI1. For the same sequence, the binding signal with SPIB was 1.07 fold enrichment (6-mer frequency, TF over GST control); with FEV, 1.22 fold enrichment (6-mer frequency, TF over GST control); with ETV5, 1.17 fold enrichment (6-mer frequency, TF over GST control); with ELF4, 1.26 fold enrichment (6-mer frequency, TF over GST control); in the assay with ELK4, 1.14 fold enrichment (6-mer frequency, TF over GST control); with ETV2, 1.34 fold enrichment (6-mer frequency, TF over GST control). For the same sequence, the binding signal is 1.25 fold enrichment (6-mer frequency, TF over GST control) in the assay with ELF3; 1.2 fold enrichment (6-mer frequency, TF over GST control) with ETV1; 1.11 fold enrichment (6-mer frequency, TF over GST control) with ERF; 1.18 fold enrichment (6-mer frequency, TF over GST control) with ETV3L; 1.15 fold enrichment (6-mer frequency, TF over GST control) with ETS2; 1.18 fold enrichment (6-mer frequency, TF over GST control) with ETV7. Besides, the binding signal in the assay with ETV3 was 1.24 fold enrichment (6-mer frequency, TF over GST control); in the assay with ETV6 it was 1.19 fold enrichment (6-mer frequency, TF over GST control).
